Several values for one entry are separate records, joined by “and”; a condition that tells them apart may be missing. Identical values can stand only once. Inconclusive results are not listed. Where a structure was tested more than once in an assay, its records may differ in their call. Activity calls are given as the source filed them. Unless noted, calls come from the whole dose curve; as a rule, active = well fitted curve in the direction sought with a large enough effect in the repeat runs; inconclusive = weak or mixed curves; inactive = no such curve, though single readings can be large; an effect the other way counts as inactive or inconclusive.
Tests used:
[1] = qHTS assay to identify small molecule agonists of the vitamin D receptor (VDR) signaling pathway - cell viability counter screen (AID 743224); note: nearly all actives have a fitted effect of over 50% in size; note: potency is the fitted concentration of half-maximal effect
Summary of the method: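 Counter screen run in the same wells as the VDR-bla reporter assay: CellTiter-Glo luminescence, 30 min at room temperature, after 16 h compound treatment at 37C of cells pre-plated for 4 h.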

[2] = qHTS assay to identify small molecule antagonists of the vitamin D receptor (VDR) signaling pathway - cell viability counter screen (AID 743225); note: nearly all actives have a fitted effect of over 50% in size; note: potency is the fitted concentration of half-maximal effect
Summary of the method: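 Cells (VDR-UAS-bla HEK 293T) are plated, rested 4 h at 37C, dosed with compound and 3 nM final 1-alpha,25-dihydroxy vitamin D3, and incubated 16 h. Viability is taken from CellTiter-Glo luminescence in the reporter wells.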

[3] = qHTS assay to identify small molecule agonists of the NFkB signaling pathway - cell viability counter screen (AID 1159515; calls by dose curve; note: nearly all actives have a fitted effect of over 55% in size; note: potency is the fitted concentration of half-maximal effect)
Summary of the method: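 Read by CellTiter-Glo luminescence (30 min, room temperature) in the wells also used for the beta-lactamase FRET read. ME-180 NFkB-bla cells at 2,000 per well were plated overnight, then exposed to compound for 5 hr at 37 C.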

[4] = qHTS assay to identify small molecule agonists of the endoplasmic reticulum stress response signaling pathway (AID 1159516; active = well fitted activation curve with a large enough effect in the signal ratio in the repeat runs, not every such curve was filed as active; the % refers to the signal ratio; note: potency is the fitted concentration of half-maximal effect)
Summary of the method: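 Ratiometric FRET readout (405 nm excitation; 460 and 530 nm emission) of a beta-lactamase gene driven by the ER stress response element, after 2 hr substrate loading. HeLa ESRE-bla cells were seeded overnight and treated with compounds for only 5 hr at 37 C.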

[5] = qHTS assay to identify small molecule agonists of the endoplasmic reticulum stress response signaling pathway - cell viability counter screen (AID 1159517; calls by dose curve; note: nearly all actives have a fitted effect of over 50% in size; note: potency is the fitted concentration of half-maximal effect)
Summary of the method: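 Steps: seed 1,500 ESRE-bla HeLa cells per well; incubate overnight at 37 C, 5% CO2; add compounds in DMSO for 5 hr; run FRET substrate 2 hr RT; add CellTiter-Glo, wait 30 min, read luminescence.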

[6] = qHTS assay to identify small molecule antagonists of the retinoid-related orphan receptor gamma (ROR-gamma) signaling pathway - cell viability counter screen (AID 1159520); note: nearly all actives have a fitted effect of over 50% in size; note: potency is the fitted concentration of half-maximal effect
Summary of the method: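 Tet-on ROR gamma CHO cells were given compounds for 2 hr, then doxycycline hyclate at 1 uM final, and incubated 16 hr at 37 C. Viability was measured as ATP content by CellTiter-Glo luminescence.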

[7] = qHTS assay to identify small molecule agonists of the AP-1 signaling pathway - cell viability counter screen (AID 1159525; calls by dose curve; note: nearly all actives have a fitted effect of over 55% in size; note: potency is the fitted concentration of half-maximal effect)
Summary of the method: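 Same-well cytotoxicity counter screen of the Tox21 10K library in ME-180 cells. The readout is ATP-dependent luminescence after 5 h compound treatment. Data are normalised to DMSO and tetra n-octyl ammonium bromide controls.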

[8] = qHTS assay to identify small molecule agonists of the AP-1 signaling pathway (AID 1159526; calls by dose curve)
[9] = target: Retinoic acid receptor RXR-alpha (Homo sapiens) (UniProt P19793); assay: qHTS assay to identify small molecule agonists of the RXR signaling pathway (AID 1159527; calls by dose curve; note: nearly all actives have a fitted effect of over 35% in size)
Summary of the method: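 qHTS of the Tox21 10K library in GeneBLAzer RXR-alpha HEK 293T cells carrying a beta-lactamase reporter […]; 16 hr treatment, 9-cis retinoic acid as agonist control, FRET read-out.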

[10] = qHTS assay to identify small molecule agonists of the RXR signaling pathway - cell viability counter screen (AID 1159529); note: nearly all actives have a fitted effect of over 50% in size; note: potency is the fitted concentration of half-maximal effect
Summary of the method: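 Cell viability is measured by CellTiter-Glo luminescence, 30 min at room temperature, in wells already read for beta-lactamase. Engineered HEK 293T cells (RXR-alpha-UAS-bla) are dosed 16 hr at 37 C. Tetraoctyl ammonium bromide serves as positive control.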

[11] = qHTS assay to identify small molecule antagonists of the retinoid acid receptor (RAR) signaling pathway - cell viability counter screen (AID 1159551); note: nearly all actives have a fitted effect of over 35% in size
Summary of the method: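 Cytotoxicity counter screen: ATP content quantified by CellTiter-Glo luminescence in C3RL4 cells treated 6 hr at 37 C with compound and retinol (1 uM final). Cells plated at 1,000/well and cultured overnight before dosing.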

[12] = qHTS assay to identify small molecule antagonists of the retinoic acid receptor (RAR) signaling pathway (AID 1159552; note: nearly all actives have a fitted effect of over 50% in size; note: potency is the fitted concentration of half-maximal effect)
Summary of the method: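 Quantitative HTS in C3RL4 RARE-luciferase reporter cells. Compounds were added with 1 uM (final) retinol; luminescence was read after 6 hr.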

[13] = qHTS assay to identify small molecule agonists of the retinoic acid receptor (RAR) signaling pathway (AID 1159553)
Summary of the method: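 Luminescence was measured 30 min after luciferase reagent addition at room temperature. Before that, C3RL4 reporter cells (1,000 per well, plated overnight) were treated with compound for 6 hr at 37 C and 5% CO2.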

[14] = target: Nuclear receptor ROR-gamma (Homo sapiens) (UniProt P51449); assay: qHTS assay to identify small molecule antagonists of the retinoid-related orphan receptor gamma (ROR-gamma) signaling pathway (AID 1159521; note: nearly all actives have a fitted effect of over 50% in size; note: potency is the fitted concentration of half-maximal effect)
Summary of the method: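 RORγ antagonism is scored from reduced reporter luminescence in Tet-on CHO cells. Induction used 1 uM final doxycycline hyclate for 16 h at 37 C, following a 2 h compound exposure.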

[15] = qHTS assay to identify small molecule antagonists of the estrogen related receptor (ERR) signaling pathway - cell viability counter screen (AID 1224818);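 note: series mostly up to about 46 µM; viability measured after 17.5 h of compound exposure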
Summary of the method: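 Cytotoxicity counter screen: fluorescence from CellTiter-Fluor, added after 17.5 h compound exposure at 37 C and read 30 min later. ERR cell line seeded at 2,000 cells/well, preincubated 6 h before dosing.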

[16] = qHTS assay to identify small molecule antagonists of the estrogen related receptor (ERR) signaling pathway (AID 1224819)
Summary of the method: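 LOPAC library screened for antagonism as reduced One-Glo luminescence in ERR reporter cells (2,000/well). Compounds were added after 6 h pre-incubation and left 18 h at 37C; reading followed a 30 min room-temperature reagent step.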

[17] = qHTS assay to identify small molecule agonists of the estrogen related receptor (ERR) signaling pathway (AID 1224820)
Summary of the method: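 Luminescence readout (One-Glo, 30 min RT) from NTP-supplied ERR cell line exposed to compounds for 18 h at 37 C. Cells seeded 2,000 per well and pre-incubated 6 h before pin-tool compound transfer.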

[18] = test system: estrogen-related receptor alpha (ERRalpha) with PGC-1alpha coactivator, human; assay: qHTS assay to identify small molecule antagonists of the estrogen related receptor signaling pathway with the pleiotropic PPARgamma coactivator (PGC) (AID 1224821; calls by dose curve)
Summary of the method: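 PGC/ERR reporter cells; 6 h pre-incubation 37 C/5% CO2; pin-tool compound in DMSO, 18 h 37 C; One-Glo added, 30 min RT; luminescence read. qHTS antagonist mode.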

[19] = qHTS assay to identify small molecule antagonists of the estrogen related receptor signaling pathway with the pleiotropic PPARgamma coactivator (PGC) cell viability counter screen (AID 1224822; note: series mostly up to about 46 µM)
Summary of the method: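 Viability counter-screen read by fluorescence intensity after 30 min with CellTiter-Fluor at 37 C; PGC/ERR reporter cells were exposed to compounds for 17.5 h at 37 C following a 6 h preincubation.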

[20] = qHTS assay to identify small molecule agonists of the estrogen related receptor signaling pathway with the pleiotropic PPARgamma coactivator (PGC) (AID 1224823)
Summary of the method: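 Luminescence readout (One-Glo, 30 min RT) from PGC/ERR cell line treated 18 h at 37 C with pin-tool-delivered DMSO compound solutions; cells plated 6 h before dosing. Quantitative HTS format.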

Measured: Potency

Sequence of Retinoic acid receptor RXR-alpha (Homo sapiens) (P19793 whole entry, looked up): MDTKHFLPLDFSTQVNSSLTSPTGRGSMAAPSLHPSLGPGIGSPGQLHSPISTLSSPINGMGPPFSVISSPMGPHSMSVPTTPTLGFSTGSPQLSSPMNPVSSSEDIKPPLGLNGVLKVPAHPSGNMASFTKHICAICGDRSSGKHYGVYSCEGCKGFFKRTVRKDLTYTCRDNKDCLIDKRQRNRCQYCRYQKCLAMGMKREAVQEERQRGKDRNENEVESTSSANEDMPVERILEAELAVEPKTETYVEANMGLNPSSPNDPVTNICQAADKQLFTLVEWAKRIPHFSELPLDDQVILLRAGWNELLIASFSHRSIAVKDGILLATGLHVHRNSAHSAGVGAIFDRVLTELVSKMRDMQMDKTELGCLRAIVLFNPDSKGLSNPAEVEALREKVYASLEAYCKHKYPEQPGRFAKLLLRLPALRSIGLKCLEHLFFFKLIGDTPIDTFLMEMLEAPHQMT

OC[P+](CO)(CO)CO
active: [4] 1.57 µM
55.6 µM (active) and inactive: [1]
inactive: [2] | [3] | [5] | [6] | [7] | [8] | [9] | [10] | [11] | [12] | [13]

O=C(N/N=C/c1ccc([N+](=O)[O-])o1)c1cc([N+](=O)[O-])cc([N+](=O)[O-])c1O
inactive: [1] | [2] | [3] | [4] | [5] | [6] | [14] | [7] | [8] | [10] | [11] | [12]

O=C(N[C@H]1CN2CCC1CC2)c1ccc2c(c1)OCCO2
inactive: [1] | [2] | [3] | [4] | [5] | [6] | [14] | [7] | [8] | [10] | [11] | [12] | [13]

CC(=O)OC(c1ccccc1)C(Cl)(Cl)Cl (stereo not drawn)
inactive: [1] | [3] | [4] | [5] | [6] | [14] | [7] | [8] | [10] | [11]

CN(C)c1ccc(N=O)cc1
inactive and 19.5 µM (active): [2]
active: [1] 19.6 µM and 43.6 µM | [3] 43.6 µM | [5] 43.6 µM | [6] 15.4 µM and 12.2 µM | [14] 4.34 µM and 9.69 µM | [7] 21.9 µM and 30.9 µM | [10] 34.8 µM | [12] 24.4 µM
inactive: [4]

CC(C)(C)NCC(O)c1ccccc1Cl (stereo not drawn)
inactive: [1] | [2] | [3] | [4] | [5] | [6] | [14] | [7] | [8] | [10] | [11] | [15] | [16] | [17] | [18] | [19] | [20]

O=C(O)c1cc(I)cc(I)c1I
inactive: [1] | [2] | [3] | [4] | [5] | [6] | [14] | [7] | [8] | [10] | [11] | [12] | [13]

CC(O)CN1CCN(CC(=O)[O-])CCN(CC(=O)[O-])CCN(CC(=O)[O-])CC1.[Gd+3] (stereo not drawn)
inactive: [1] | [2] | [3] | [4] | [5] | [6] | [14] | [7] | [8] | [10] | [11]

CC(C)(C)NCC(O)c1cc(Cl)c(N)c(C(F)(F)F)c1 (stereo not drawn)
inactive: [1] | [2] | [3] | [4] | [5] | [6] | [14] | [7] | [8] | [10] | [11] | [12] | [13]

O=C(O)C(O)C(O)C(=O)O (stereo not drawn)
inactive: [1] | [2] | [3] | [4] | [5] | [6] | [14] | [7] | [8] | [10] | [11]

From PubChem BioAssay (Tox21)
